What follows are molecules tested against COPS5 (UniProt Q92905) (assay: log2 ratio of Biotin-Ahx-Ub-VS probe labelling (fragment/DMSO); higher = less target engagement (more negative = stronger competition), active = hit call of the paper (q ≤ 0.05, log2 ratio ≤ -1)). Conditions: compound concentration: 200 uM; treatment time: 3 h.
Method: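 Competitive ABPP in HEK293T cell lysate. Lysates were treated with each chloroacetamide fragment at 200 µM for 3 h, then with Biotin-Ahx-Ub-VS (0.5 µM, 1 h), NeutrAvidin-enriched and analysed by diaPASEF LC-MS/MS. Protein LFQ was median-normalised; average log2 ratio is fragment/DMSO from an unpaired t-test (n=3 treated, n=44 DMSO). Hits: q ≤ 0.05, log2 ratio ≤ -1, unique peptides ≥ 2.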

COPS5, sequence (Q92905 whole entry, looked up, the tested form may be a part): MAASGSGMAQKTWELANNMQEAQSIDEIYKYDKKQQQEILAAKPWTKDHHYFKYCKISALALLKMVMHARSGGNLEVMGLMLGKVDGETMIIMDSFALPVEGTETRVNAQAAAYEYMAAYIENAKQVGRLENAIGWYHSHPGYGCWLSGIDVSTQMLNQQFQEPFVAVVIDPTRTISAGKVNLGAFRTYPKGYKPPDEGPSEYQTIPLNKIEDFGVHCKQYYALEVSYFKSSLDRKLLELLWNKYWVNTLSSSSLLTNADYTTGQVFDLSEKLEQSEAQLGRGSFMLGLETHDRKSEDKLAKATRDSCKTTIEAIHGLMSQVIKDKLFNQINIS

log2 ratio of Biotin-Ahx-Ub-VS probe labelling, inactive:
O=C(CCl)N[C@H]1CC[C@@H](CO)CC1 0.0798
COc1ccc(C2CCCN2C(=O)CCl)c(OC)c1 (stereo not given) -0.524
CC(=O)C1CCCCN1C(=O)CCl (stereo not given) -0.141
Cc1conc1C1CN(C(=O)CCl)C1 0.0369
Cl.O=C(CN1CCN(C(=O)CCl)CC1)Nc1ccc(F)cc1 0.0025
O=C(CCl)Nc1cccc(C(=O)N2CCSCC2)c1 -0.111
O=C(CCl)Nc1ccc2c(c1)OC(F)(F)O2 -0.156
O=C(CCl)N1CCOC(CCc2ccccc2)C1 (stereo not given) -0.026
CC1Cc2ccccc2N1C(=O)CCl (stereo not given) 0.169
O=C(CCl)NC(Cn1ccccc1=O)c1ccccc1 (stereo not given) 0.168
CN(CCc1ncc(Br)cn1)C(=O)CCl.Cl 0.2
Cc1nc(CNC(=O)CCl)c2ccccn12.Cl -0.109
O=C(CCl)NCCc1ccc2c(c1)OCCO2 0.0882
Cc1nc(CN2CCCN(C(=O)CCl)CC2)no1.Cl -0.0569
O=C(CCl)Nc1nnc(CC(F)(F)F)o1 0.149
Cc1n[nH]c(=O)c2c(NC(=O)CCl)oc(C)c12 0.0565
Cl.Cn1ncc2c1CC(NC(=O)CCl)CC2 (stereo not given) -0.0206
CN(C(=O)CCl)c1nc2ccccc2s1 -0.0311
CC(NC(=O)CCl)c1cnn(C2CC2)c1 (stereo not given) -0.244
O=C(CCl)Nc1cc2c(cc1Cl)OCCCO2 -0.0643
O=C(CCl)N1CCC(C(=O)N2CCCC2)CC1 -0.223
CC(NC(=O)CCl)c1noc(Cc2ccccc2)n1 (stereo not given) 0.201
O=C(CCl)NC1CCCCNC1=O (stereo not given) 0.0739
O=C(CCl)NC1CCOc2ccccc21 (stereo not given) -0.296
Cl.Cn1ncc2c1CCCC2NC(=O)CCl (stereo not given) -0.0371
Cc1cccc(N2CCC(NC(=O)CCl)C2=O)c1 (stereo not given) -0.0421
Cc1cccc(NC(=O)CCl)c1C -0.347
Cc1ccc(C(=O)NCCNC(=O)CCl)cc1 -0.05
Cl.O=C(CCl)NCc1cc2c(nc1O)CCCC2 -0.023
COc1cccc(CN(C)C(=O)CCl)c1 0.0731
O=C(CCl)NCc1cccc(F)c1 0.17
O=C(O)C1Cc2ccccc2CN1C(=O)CCl (stereo not given) 0.15
O=C(CCl)NCCc1cccc2ccccc12 -0.0396
CCN(Cc1ccc(C#N)cc1F)C(=O)CCl -0.0333
Cl.O=C(CCl)N1CCn2cncc2C1 -0.298
O=C(CCl)N1CCc2sccc2C1 -0.455
O=C(CCl)NCc1ccc(N2CCOCC2)nc1 0.0899
CNC(=O)Cn1cc(NC(=O)CCl)cn1 0.0739
O=C(CCl)N1CCC(=C(F)CO)C1 -0.253
O=C(CCl)N(C1=CCCCC1)C1CC1 -0.00116

Source: the supplement of paper PMC11732987, “Enantioselective OTUD7B fragment discovery through chemoproteomics screening and high-throughput optimisation” (Communications Chemistry, 2025)
